The text below walks through data of PubChem BioAssay (Tox21).

Test [1] is described as follows: qHTS assay to test for compound auto fluorescence at 535 nm (green) in HEK293 cells (AID 720680).
Test [2] can be described thus: qHTS assay to test for compound auto fluorescence at 460 nm (blue) in HEK293 cell free culture (AID 720681). Note: potency is the fitted concentration of half-maximal effect. Put shortly:
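Blue fluorescence (Ex 405/Em 460 nm, triamterene-equivalent) was read immediately after pin transfer of compound or DMSO into medium (DMEM, 10% FBS) without cells.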

Test [3] in a line: qHTS assay to test for compound auto fluorescence at 535 nm (green) in HEK293 cell free culture (AID 720682). The procedure, abridged:
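Steps: dispense DMEM/10% FBS into empty wells; pin in compound or DMSO; measure fluorescence at 485/535 nm. Values are fluorescein equivalents.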

Test [4] in a line: qHTS assay to test for compound auto fluorescence at 590 nm (red) in HEK293 cell free culture (AID 720683). Put shortly: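 Red-channel autofluorescence of compounds in culture medium (DMEM, 10% FBS), no cells, measured at 540/590 nm. Rose Bengal sodium is the reference fluorophore for equivalence.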
A short description of test [5]: qHTS assay to test for compound auto fluorescence at 590 nm (red) in HepG2 cell free culture (AID 720684). Put shortly:
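Steps: dispense MEM/10% FBS medium, no cells; pin compound or DMSO vehicle; read red channel, Ex/Em 540/590 nm. Output given as Rose Bengal sodium equivalents.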

Test [6] in a line: qHTS assay to test for compound auto fluorescence at 460 nm (blue) in HepG2 cell free culture (AID 720685). Note: potency is the fitted concentration of half-maximal effect. Put shortly:
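Compound (23 nL) or DMSO pinned into cell-free MEM with 10% FBS; blue fluorescence read at 405/460 nm excitation/emission, expressed as auto-fluorescence equivalency to triamterene.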

Test [7] can be described thus: qHTS assay to test for compound auto fluorescence at 535 nm (green) in HepG2 cell free culture (AID 720686).
Test [8] is described as follows: qHTS assay to test for compound auto fluorescence at 460 nm (blue) in HepG2 cells (AID 720687). The procedure, abridged: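 Blue-channel autofluorescence (Ex/Em 405/460 nm, triamterene-equivalent) was measured after 1 hr compound exposure at 37 C, 5% CO2. Cells were HepG2, plated overnight at 37 C in MEM plus 10% FBS.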
The target of test [9] is Glucocorticoid receptor (Homo sapiens) (UniProt P04150). As to the kind of experiment: qHTS assay to identify small molecule agonists of the glucocorticoid receptor (GR) signaling pathway (AID 720691; active = well fitted activation curve with a large enough effect in the signal ratio in the repeat runs, not every such curve was filed as active; inconclusive = weak or mixed curves, or effect the other way; inactive = no such curve, though single readings can be large or run the other way; the % refers to the signal ratio). The following applies: GR-bla HeLa, beta-lactamase reporter ratio, 18 h. The procedure, abridged: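 Fluorescence intensity from LiveBLAzer B/G FRET substrate (2 h, room temperature) reports beta-lactamase expression driven by the glucocorticoid response element in GR-bla HeLa cells after 18 h compound exposure at 37 C.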

Test [10] has the same target. Briefly: qHTS assay to identify small molecule antagonists of the glucocorticoid receptor (GR) signaling pathway (AID 720692; active = well fitted inhibition curve with a large enough effect in the signal ratio in the repeat runs, not every such curve was filed as active; inconclusive = weak or mixed curves, or effect the other way; inactive = no such curve, though single readings can be large or run the other way; the % refers to the signal ratio; note: potency is the fitted concentration of half-maximal effect). Put shortly: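 HeLa GR-bla cells; cmpd + dex 5 nM final, 18 h 37 C; LiveBLAzer B/G FRET substrate 2 h RT; fluorescence intensity read. Antagonist mode, qHTS.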
Where [11] appears, read: activation: at 62.4 µM (top of the series).

SMILES strings stand for the structures. Values without a mark were called inactive. A structure can be active in one record and inactive in another. Activity calls are given as the source filed them. Unless noted, calls come from the whole dose curve; as a rule, active = well fitted curve in the direction sought with a large enough effect in the repeat runs; inconclusive = weak or mixed curves; inactive = flat fitted curve, though single readings scatter.
% is set by controls: 0 for no effect and ±100 for the full control effect; tags give direction and shape of the fitted curve or compound fluorescence and quenching.

Chain of Glucocorticoid receptor (Homo sapiens) (P04150 whole entry, looked up): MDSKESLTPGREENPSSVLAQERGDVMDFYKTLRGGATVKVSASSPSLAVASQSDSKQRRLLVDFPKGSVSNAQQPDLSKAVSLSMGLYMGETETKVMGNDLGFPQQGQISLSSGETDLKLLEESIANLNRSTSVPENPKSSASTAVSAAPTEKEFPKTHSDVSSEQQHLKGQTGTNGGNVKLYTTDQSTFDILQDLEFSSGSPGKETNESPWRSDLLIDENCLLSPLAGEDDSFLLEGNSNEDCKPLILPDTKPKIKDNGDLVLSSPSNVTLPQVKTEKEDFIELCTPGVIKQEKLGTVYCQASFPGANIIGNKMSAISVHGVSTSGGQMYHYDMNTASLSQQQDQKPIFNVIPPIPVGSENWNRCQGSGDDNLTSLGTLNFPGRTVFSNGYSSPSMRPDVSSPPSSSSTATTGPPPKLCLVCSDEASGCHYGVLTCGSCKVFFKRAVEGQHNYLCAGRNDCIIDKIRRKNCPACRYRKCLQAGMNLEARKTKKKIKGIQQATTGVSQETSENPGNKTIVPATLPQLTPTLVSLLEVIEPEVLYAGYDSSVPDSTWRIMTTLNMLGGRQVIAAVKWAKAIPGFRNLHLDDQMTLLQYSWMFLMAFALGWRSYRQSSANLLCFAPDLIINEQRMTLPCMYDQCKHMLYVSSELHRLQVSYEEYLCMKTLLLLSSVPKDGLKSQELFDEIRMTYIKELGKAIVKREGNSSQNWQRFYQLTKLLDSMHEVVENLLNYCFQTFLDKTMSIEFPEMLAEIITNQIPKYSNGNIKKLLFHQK

Turning to `Fc1ccc(C(c2ccc(F)cc2)N2CCN(C/C=C/c3ccccc3)CC2)cc1`, the result in test [1] and in test [3] was inactive. Besides, the Potency result in test [2], in test [4], in [5], in test [6], in test [7] and in [8] was “inactive” in each case. Further, the Potency result in test [9] (setting [11]) is “inactive”.

As for `N/C(=N\N=C\c1ccc(Cl)cc1)N/N=C/c1ccc(Cl)cc1`, the outcome in test [1] and in [3] was inactive. Moreover, the Potency result in [2], in [4], in test [5], in test [6], in test [7] and in [8] was “inactive” in each case. Moreover, the Potency entry in test [9] (setting [11]) and in test [10] was “inactive” each time.

Turning to `O=[N+]([O-])c1ccccc1Nc1ccccc1`, the compound was classed as inactive in test [1] and in test [3]. The Potency entry in test [2], in test [4], in test [5], in test [6], in test [7] and in [8] was “inactive” each time. For the same compound, the Potency entry in test [9] (setting [11]) was “inactive”.

`Cc1cc2c(cc1C(F)(F)F)N(C(=O)Nc1ccc(Oc3cccnc3C)nc1)CC2`: the outcome in [1] and in test [3] was inactive. The Potency result in [2], in test [4], in test [5], in test [6], in test [7] and in test [8] was “inactive” in each case. Further, the Potency entry in test [9] (setting [11]) and in test [10] was “inactive” each time.

Take `O=C(c1ccc(O)cc1O)c1ccc(O)cc1O`: the compound was classed as inactive in [1] and in [3]. Moreover, the Potency entry in test [2], in [4], in [5], in test [6], in test [7] and in test [8] was “inactive” throughout. Also, the Potency result in [9] (setting [11]) was “inactive”. Also, in test [10], the Potency is 24.6 µM (active).

Take `Nc1c(Cl)cc(Cl)cc1Cl`: the compound was called inactive in test [1] and in test [3]. In addition, the Potency entry in test [2], in [4], in [5], in test [6], in test [7] and in test [8] was “inactive” throughout. Moreover, the Potency entry in [9] (setting [11]) and in [10] was “inactive” throughout.

Regarding `Nc1ccccc1O`, the outcome in test [1] and in test [3] was inactive. Further, the Potency result in test [2], in test [4], in test [5], in test [6], in test [7] and in test [8] was “inactive” in each case. Moreover, in test [9] (setting [11]), the Potency result is “inactive”.

Turning to `C[C@H]1[C@H]2CC[C@H]3[C@@H]4CC=C5C[C@@H](N(C)C)CC[C@]5(C)[C@H]4CC[C@]23CN1C`, the outcome in [1] and in [3] was inactive. Also, the Potency result in test [2], in test [4], in test [5], in test [6], in test [7] and in test [8] was “inactive” throughout. The Potency entry in [9] (setting [11]) and in test [10] was “inactive” throughout.

With `Cc1onc(-c2ccccc2Cl)c1C(=O)N[C@@H]1C(=O)N2[C@@H]1SC(C)(C)[C@@H]2C(=O)O`, the fluorescence, % of fluorescein in test [1] is 0.0884% [at 18.6 µM]. Further, the fluorescence, % of fluorescent control in test [2] was 0.0563% [at 18.6 µM]; in test [4], 0.401% [at 18.6 µM]; in test [6] it was 0.0226% [at 18.6 µM]; in test [8], 0.0164% [at 18.6 µM]. Moreover, the activity change in test [3] is 0.0013% [at 18.6 µM]. For the same compound, the fluorescence, % of Rose Bengal in [5] is -0.203% [at 18.6 µM]. Moreover, the fluorescence, % of fluorescein control in [7] was 0.101% [at 18.6 µM]. The Potency result in [9] (setting [11]) was “inactive”.

With `CC(=O)N1CCN(c2ccc(OC[C@H]3CO[C@](Cn4ccnc4)(c4ccc(Cl)cc4Cl)O3)cc2)CC1`, the result in [1] and in test [3] was inactive. Also, the Potency result in test [2], in test [4], in test [5], in test [6], in test [7] and in test [8] was “inactive” in each case. Besides, the Potency result in test [9] (setting [11]) and in [10] was “inactive” in each case.

For the compound `On1ccccc1=S`, the compound was called inactive in [1] and in test [3]. In addition, the Potency result in test [2], in test [4], in [5], in test [6], in test [7] and in [8] was “inactive” in each case. Further, the Potency result in test [9] (setting [11]) is “inactive”.

Consider `O=C(Nc1cccc(C(F)(F)F)c1)c1cc(Br)cc(Br)c1O`, for which the call in test [1] and in test [3] was inactive. In addition, the Potency entry in test [2], in [4], in test [5], in test [6], in test [7] and in test [8] was “inactive” throughout. For the same compound, the activation was 9.27% [inconclusive] (active) in test [9] (setting [11]) and 10.1% in [9] (at 62.4 µM (top of the series)).

As to `CCCCCCCCCCC=O`, the result in test [1] and in test [3] was inactive. Moreover, the Potency result in test [2], in test [4], in test [5], in test [6], in [7] and in test [8] was “inactive” in each case. For the same compound, the Potency entry in test [9] (setting [11]) and in [10] was “inactive” throughout.

Take `C/C=C(\C)C(=O)OCc1ccccc1`: the call in test [1] and in test [3] was inactive. The Potency entry in [2], in test [4], in test [5], in test [6], in [7] and in test [8] was “inactive” throughout. In [9] (setting [11]), the Potency result was “inactive”.

In the case of `CN(C)c1ccc(SC#N)cc1`, the call in [1] and in [3] was inactive. Moreover, the Potency result in test [2], in test [4], in [5], in [6], in test [7] and in test [8] was “inactive” in each case. Also, the Potency result in test [9] (setting [11]) is “inactive”.

Regarding `CCCC(C)c1ccccc1O` (stereo not given), the compound was called inactive in [1] and in test [3]. Besides, the Potency entry in test [2], in [4], in test [5], in test [6], in test [7] and in test [8] was “inactive” throughout. Moreover, the Potency entry in test [9] (setting [11]) and in test [10] was “inactive” each time.

On to `Clc1ccc2n[nH]nc2c1`, for which the result in [1] and in [3] was inactive. The Potency entry in test [2], in [4], in test [5], in test [6], in test [7] and in [8] was “inactive” in each case. Also, the Potency entry in test [9] (setting [11]) was “inactive”.

On to `Nc1ccc2cc(S(=O)(=O)O)cc(O)c2c1N=Nc1ccccc1C(F)(F)F`, for which the compound was called inactive in test [1] and in test [3]. In addition, the Potency result in test [2], in test [4], in test [5], in test [6], in test [7] and in test [8] was “inactive” in each case. Moreover, the Potency entry in test [9] (setting [11]) and in test [10] was “inactive” each time.

As for `Oc1cccc2cc3cccc(O)c3c(O)c12`, the call in test [1] and in test [3] was inactive. Also, the Potency result in test [2], in [4], in test [5], in [6], in [7] and in test [8] was “inactive” throughout. Further, the Potency entry in test [9] (setting [11]) and in [10] was “inactive” in each case.

On to `CC[C@@]1(O)C(=O)OCc2c1cc1n(c2=O)Cc2cc3c(CN(C)C)c(O)ccc3nc2-1`, for which the call in test [1] and in test [3] was inactive. Further, the Potency in [2] was 14.1 µM (active); in test [6], 14.1 µM [fluorescent] (active). Also, the Potency result in test [4], in test [5], in [7] and in test [9] (setting [11]) was “inactive” each time.
